# Values joined by “and” are separate entries in the source; they are usually repeats but may differ in a detail not shown here. Equal entries are not always repeated. About 83,000 compounds went through this panel and 20% of them were active in at least one assay; those are over-represented in the sample as a whole.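 For each line, cells grew in 96-well plates with the test compound present at a single concentration for 48 hours.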 A number with no mark means an inactive call. Active and inactive are the calls of the source. How the source made its calls: active means growth percent below 10; inactive means the rest.
# Key:
# Experiment in all cases: NCI-60 one-dose screen, 48 h (100 = growth as untreated, 0 = no growth, -100 = all killed)
# Details in all cases: 10 µM unless noted
# [1] = test system: SR leukemia
# [2] = test system: RPMI-8226 leukemia
# [3] = test system: OVCAR-8 ovarian
# [4] = test system: OVCAR-5 ovarian
# [5] = test system: OVCAR-4 ovarian
# [6] = test system: SK-OV-3 ovarian
# [7] = test system: IGROV1 ovarian
# [8] = test system: OVCAR-3 ovarian
# [9] = test system: HS 578T breast
# [10] = test system: NCI/ADR-RES ovarian
# [11] = test system: T-47D breast
# [12] = test system: BT-549 breast
# [13] = test system: MDA-MB-435 melanoma
# [14] = test system: SW-620 colon
# [15] = test system: MCF7 breast
# [16] = test system: HCT-116 colon
# [17] = test system: HCC-2998 colon
# [18] = test system: KM12 colon
SMILES,growth [1],growth [2],growth [3],growth [4],growth [5],growth [6],growth [7],growth [8],growth [9],growth [10],growth [11],growth [12],growth [13],growth [14],growth [15],growth [16],growth [17],growth [18]
Clc1nccc2c(-c3csc(-c4c[nH]c5ccc(Br)cc45)n3)c[nH]c12,6.34% (active),44.9%,33.4%,60.1%,48.2%,27%,44.3%,62.5%,30.7%,31.3%,17.7%,53.2%,36.9%,-31.1% (active),23.7%,22.8%,27.8%,17.1%
CCNC(=S)n1nc(SC)c(C(=O)OCC)c1N,89.2%,110%,110%,84.8%,96.7%,94%,90.6%,97.7%,110%,94.8%,86.4%,95.3%,104%,102%,92%,96.1%,116%,97.5%
N=C(N)c1ccc(-c2ccc(-c3ccc(F)cc3)s2)nc1,3.85% (active),5.51% (active),68.9%,77.6%,79.7%,86.3%,65.7%,76.9%,84.2%,93.5%,76.3%,82.1%,70.2%,26%,21.9%,3.54% (active),16.2%,18.7%
CC[C@@H]1NC(=O)[C@H]([C@H](O)[C@H](C)C/C=C/c2ccc(CN3C(=O)C(C)=C(C)C3=O)cc2)N(C)C(=O)[C@H](C(C)C)N(C)C(=O)[C@H](CC(C)C)N(C)C(=O)[C@H](CC(C)C)N(C)C(=O)[C@@H](C)NC(=O)[C@H](C)NC(=O)[C@H](CC(C)C)N(C)C(=O)[C@H](C(C)C)NC(=O)[C@H](CC(C)C)N(C)C(=O)CN(C)C1=O,46.9%,53.3%,78.5%,75.9%,74.4%,83.4%,68.6%,76.7%,83.9%,76.5%,54.7%,82.4%,82.7%,97.7%,50.9%,54.8%,87.2%,78.7%
COc1cc(NS(=O)(=O)C(C)C)cc(-c2cc(-c3ccc(N4CCNCC4)cc3)cnc2N)c1,54.1%,80%,96.6%,73.2%,95.9%,96.9%,36.9%,90.8%,65.4%,111%,81.9%,78.4%,92.5%,82%,81.2%,14.2%,80.5%,48.3%
CN(Cc1ccccc1)c1nc(Cl)c(C2CC(c3ccc(F)cc3)=NN2C=O)s1 (stereo not given),92.2%,82.5%,100%,99.8%,90.9%,113%,89.4%,100%,97.9%,90.2%,85.5%,113%,96.8%,101%,86.7%,86.9%,95.4%,93.2%
N#CC(Cc1cccc2ccccc12)c1cc2ccccc2[nH]1 (stereo not given),99.2%,72.3%,87.7%,89%,95.1%,84.1%,86.4%,89.7%,89.7%,87.2%,83.8%,90.1%,102%,89.3%,82.5%,83.7%,99.2%,88%
Cc1ccc(S(=O)(=O)OC[C@@]2(C)CC[C@]3(C)CC[C@]4(C)C(=C3C2)C=C[C@@H]2[C@@]3(C)CCCNC(C)(C)[C@@H]3CC[C@]24C)cc1,-30.9% (active),-66% (active),-65.6% (active),34.8%,-40.5% (active),104%,-2.07% (active),23.5%,83.4%,-19.7% (active),-57.7% (active),83.6%,-38.2% (active),-85.8% (active),-4.17% (active),-91.4% (active),-29% (active),-75.8% (active)
O=C(O)C1C2CCC1C(O)C2 (stereo not given),96.2% and 88.2%,104% and 90.5%,100% and 98.1%,96.5% and 96.2%,106% and 108%,105% and 98.8%,124% and 112%,108% and 96.9%,110% and 109%,96.7% and 98.2%,92.3% and 97.4%,98.2% and 97.1%,106%,107% and 113%,92% and 97.8%,100% and 101%,99.9% and 101%,107% and 98.7%
COc1cc(CNC(=O)CCCC/C=C/C(C)C)ccc1O,91.7% and 99%,100% and 94.7%,109%,92.7%,93.3% and 104%,117% and 105%,96.8% and 88.2%,84.5% and 119%,91.5% and 111%,113% and 97.5%,97.4% and 96.2%,125% and 83.4%,99% and 106%,113%,103% and 96.7%,96.4% and 100%,143% and 109%,106% and 108%
CCOC(=O)n1cc(-c2nonc2-c2cn(C)c3ccc(OC)cc23)c2cc(F)ccc21,79%,74.5%,75.7%,62%,75%,81%,73.2%,87.4%,70.2%,82.2%,73%,86.9%,85.7%,80.5%,77.6%,77.3%,91.9%,77.7%
COc1ccc(/C=C(\C#N)c2cc3ccccc3[nH]2)cc1,11.4%,14.9%,32%,42.5%,62.4%,47.7%,45.7%,14.1%,22.9%,-6.87% (active),28.3%,40.9%,-32.6% (active),9.82% (active),13.3%,12.5%,39%,20.4%
O=C(Cc1ccc(F)cc1)c1ccccc1,100%,95.9%,104%,122%,109%,108%,107%,129%,94%,108%,112%,97.2%,106%,110%,103%,103%,106%,111%
Cc1ccc(Nc2nc(-c3cc(O)c(C)c(C)c3O)cs2)cc1,70.3%,77.5%,84.1%,109%,105%,105%,92.9%,104%,97.9%,73%,35.5%,98.1%,66.4%,111%,71.9%,105%,112%,60.9%
Cc1ccc(NC(=O)c2sc3nc(C)c(C(=O)c4ccccc4)cc3c2N)cc1,45.2%,90.1%,94.6%,97.6%,89.3%,45.8%,95%,94.8%,75.9%,95.2%,87.7%,84.7%,39.5%,90.8%,70.9%,97.7%,106%,76.2%

# — PubChem BioAssay (NCI)
